Data published in PubChem BioAssay AID1851 (National Center for Advancing Translational Sciences (NCATS), 2009).
“And” between values parts separate entries of the source, which are not always exact repeats. Equal values may be shown once. Among all 16,000 compounds or so, about 4,000 (25%) were called active. Inconclusive results (about 26%) are left out. A selection follows. Unmarked numbers belong to inactive results. Calls come from the whole dose curve; as a rule, active = well fitted curve in the direction sought with a large enough effect; inconclusive = small, poorly fitted or top-dose-only effect, or effect the other way; inactive = no such curve, though single readings can be large or run the other way.

These compounds were tested against Cytochrome P450 2C9 (Homo sapiens) (UniProt P11712) (assay: Cytochrome panel assay with activity outcomes). Details: recombinant CYP, pro-luciferin dealkylation, luminescence, p450-cyp2c9; series mostly up to 57.1 µM; activity, negative = inhibition: at the top concentration.
Chain of Cytochrome P450 2C9 (Homo sapiens) (P11712 whole entry, looked up): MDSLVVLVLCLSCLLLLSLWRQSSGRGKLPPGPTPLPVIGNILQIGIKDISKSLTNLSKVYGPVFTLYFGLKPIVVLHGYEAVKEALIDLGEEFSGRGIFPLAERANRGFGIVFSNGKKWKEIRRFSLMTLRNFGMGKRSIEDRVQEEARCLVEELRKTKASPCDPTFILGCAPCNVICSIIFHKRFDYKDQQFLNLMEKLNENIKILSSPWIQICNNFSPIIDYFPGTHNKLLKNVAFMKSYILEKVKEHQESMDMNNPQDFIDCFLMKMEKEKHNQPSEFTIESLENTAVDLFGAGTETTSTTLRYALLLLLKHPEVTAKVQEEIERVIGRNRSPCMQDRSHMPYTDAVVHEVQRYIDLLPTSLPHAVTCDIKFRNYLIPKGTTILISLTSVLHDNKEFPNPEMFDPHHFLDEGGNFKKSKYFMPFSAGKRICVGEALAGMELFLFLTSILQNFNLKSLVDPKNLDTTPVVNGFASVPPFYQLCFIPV
% is set by controls: 0 for no effect and ±100 for the full control effect.

Structure (SMILES) | activity, negative = inhibition | AC50
Cc1ccccc1-n1nc2c(c1NC(=O)c1ccc(S(=O)(=O)N(C)C)cc1)CSC2 |  | 2.82 µM (active)
COc1cccc(NC(=S)NN2CCN(C)CC2)c1 | -10.9% | 
CCOc1cccc(CNCCNC(=O)c2nonc2N)c1 | -17% | 
Cn1c(=O)n2n(c1=O)[C@H]1[C@H](O)[C@H]3O[C@H]3C(=O)[C@H]1CC2 | 7.6% [at 11.4 µM] | 
COc1ccccc1-c1cc(NCc2cnc(C)cn2)ncn1 | 9.42% [at 2.29 µM] | 
CC(C)C(=O)Cc1ccc2ccccc2n1 | 7.52% [at 11.4 µM] | 
CC(C(=O)Nc1ccccc1Sc1ccccc1)N(c1ccccc1)S(C)(=O)=O (stereo not drawn) |  | 4.47 µM (active)
COc1cccc(-c2cc3nc(-c4ccccc4)cc(N4CCC5(CC4)OCCO5)n3n2)c1 |  | 2.82 µM (active)
Nc1cc(-c2nn[nH]n2)ccc1F |  | 12.6 µM (active)
OCC1CCCN(Cc2ccc(-c3ccccc3)cc2)C1 (stereo not drawn) |  | inactive
Cc1ccc(C)c(-c2cc(C(=O)Nc3sc(C)c(C)c3C(N)=O)c3ccccc3n2)c1 |  | 0.794 µM (active)
Cc1cnc(CNc2ncnc3ccc(-c4cccc(C#N)c4)cc23)cn1 | -16.4% [at 2.29 µM] | 
Cn1c(=O)cc(OCCCC(=O)N2CCN(c3ccccc3)CC2)c2ccccc21 |  | 2.51 µM (active)
C[C@@H](C(=O)Nc1ccc2ccccc2c1)[C@@H]1C[C@@]1(C)[C@@H](NC(=O)c1cnccn1)c1ccccc1 |  | 0.0631 µM (active)
O=C1C[C@@H](O)[C@@H](O)[C@H]2[C@@H]3C(=O)N(C[C@@H]4CCCO4)C(=O)[C@@H]3CC[C@H]12 | 21.7% [at 11.4 µM] and 13.9% [at 11.4 µM] | 
CCCN1C(=O)C(NC(C)=O)c2cc(OC)ccc21 (stereo not drawn) | -24% | 
N=C(N)C(N=Nc1ccccc1)C(=N)N (stereo not drawn) | 11.9% [at 11.4 µM] | 
CCOC(=O)CC(NC(=O)c1cccs1)c1ccc(OCC)cc1 (stereo not drawn) |  | 3.55 µM (active)
CCn1c(SCC(=O)NC2CCCCC2)nc2c(c1=O)SC(C)C2 (stereo not drawn) | 4.71% | 
Cn1cc(-c2nc3cnc(N4CCNCC4)nc3n(C)c2=O)c2ccccc21 |  | 7.94 µM (active)
CC(=O)N1CCC2(CCCN(C(=O)Nc3cccc(F)c3)C2)CC1 | -0.517% | 
COc1ccc(-c2nc(C#N)c(N3CCC(C(N)=O)CC3)o2)cc1OC | -30.1% | 

Structure (SMILES) | activity, negative = inhibition | AC50
Oc1c(C(O)(c2ccccc2)c2ccc3ccccc3c2O)ccc2ccccc12 |  | 0.794 µM (active)
CS(=O)(=O)Nc1ccc([N+](=O)[O-])cc1OC1CCCCC1 | -25% | 
CCCCOc1cc(C(=O)NCCN(CC)CC)c2ccccc2n1 | 10.5% [at 25.6 µM] | 
C(=N/Nc1nnc2c(n1)[nH]c1ccccc12)/c1cccnc1 | -16.8% [at 11.4 µM] | 
Cc1ccc(OCC(=O)NNC(=O)CCc2ccccc2)cc1 | -12.1% | 
C=C[C@@]1(C)CC(=O)[C@@]2(O)[C@@]3(C)[C@H](O)CCC(C)(C)[C@@H]3[C@H](O)[C@H](OC(C)=O)[C@]2(C)O1 | -5.47% | 
O=C(N/N=C/c1cccc([N+](=O)[O-])c1)c1cc2c(ccc3ccccc32)o1 | 8.69% | 
CC(C)(C)c1ccc(O)c(CN(Cc2c(O)ccc3ccccc23)C2CCCCC2)c1 | -19% [at 11.4 µM] | 
Cc1ccc(S(=O)(=O)N[C@H]2COC(=O)C/C=C\[C@@H](C)[C@H](NS(=O)(=O)c3ccc(C)cc3)COC(=O)[C@H](C)NC(=O)C/C=C\[C@H]2C)cc1 | 15.4% [at 11.4 µM] | 
Cc1ccccc1OCCCN1CCCC1 | -3.29% | 
COc1ccc2cc(C#N)c(SCC(=O)NNC(=O)Cc3ccccc3)nc2c1 | -16.9% | 
C/C(CCN1CCCc2nc(C)c(C)cc21)=N\O[C@@H](C)CN1CCCCc2nc(C)c(C)cc21 | -3.15% [at 11.4 µM] | 
CCc1nc2cc(CC(=O)O)ccc2o1 | 1.01% | 
CN[C@]1(C)[C@@H]2CC[C@@H](C2)C1(C)C | -5.04% | 
COc1ccc(Cl)cc1C(=O)Nn1cnc2ccccc2c1=O | 7.58% | 
COC(=O)C/C=C\[C@@H](C)[C@@H](/C=N\OC[C@@H]1O[C@H](c2ccccc2)C=C[C@@H]1Oc1ccc(OC)cc1)NS(=O)(=O)c1ccc(C)cc1 |  | 1.26 µM (active)
COc1ccc2[nH]cc(CCNc3ncncc3-c3cccnc3)c2c1 | 0.571% [at 2.29 µM] | 
COc1ccc(C(=O)NC2(C(F)(F)F)C(=O)Nc3c2c(=O)[nH]c(=O)n3CCc2ccc(OC)c(OC)c2)cc1 (stereo not drawn) | -20.4% | 
CO[C@H]1COC(=O)C/C=C\[C@H](C)[C@@H](OC)COC(=O)[C@H](Cc2ccccc2)NC(=O)C/C=C\[C@@H]1C | -2.12% [at 11.4 µM] | 
C/C(CCN1CCCCc2nc(C)c(C)cc21)=N\OC[C@@H](C)[C@H](OCc1ccccc1)C(C)C | -7.17% [at 11.4 µM] | 
O=C(/C=C\c1ccccc1)c1ccccc1O | -9.15% [at 11.4 µM] | 
Cc1ccccc1-c1cc(N(C)Cc2ccco2)ncn1 | -5.66% [at 2.29 µM] | 

Structure (SMILES) | activity, negative = inhibition | AC50
O=C(O)CCNc1ccccc1C(=O)O | 14.2% [at 11.4 µM] | 
Cc1c(C(=O)Nc2nccs2)sc2nc(-c3cccs3)cc(C(F)(F)F)c12 |  | 3.16 µM (active)
COc1ccccc1CNc1ccnc(-c2ccc(C(=O)N(C)C)cc2)n1 | -10.3% [at 2.29 µM] | 
CCCOc1ccc(N2C(=O)CC(S/C(N)=N/N=C(\C)c3cccs3)C2=O)cc1 (stereo not drawn) |  | 4.47 µM (active)
C[C@H](O/N=C1/[C@H]2O[C@@H]2[C@@H](O)[C@H]2[C@H]1CCn1c(=O)n(-c3ccccc3)c(=O)n12)c1cn([C@H]2COC[C@H]2O)nn1 | 0.305% [at 11.4 µM] | 
Cc1cc(NC(=O)COC(=O)c2ccc(S(=O)(=O)N3CCCc4ccccc43)cc2)no1 |  | 3.55 µM (active)
N/C(CC/C(N)=N/O)=N\O | -8.92% [at 11.4 µM] | 
O=C(CN1CCN(c2ccc(Cl)cc2)CC1)Nc1ccc(F)c(F)c1 |  | 3.55 µM (active)
COc1cccc(-c2cc(C(=O)N/N=C/c3ccc(OC)c(COC(C)=O)c3)c3ccccc3n2)c1 |  | 0.398 µM (active)
COCC(=O)N1CCC2(CC1)CN(Cc1ccc(C#N)cc1)C2 | -0.1% | 
COc1ccc(Oc2ncc3nc(CCc4ccccc4)c(=O)n(CCC#N)c3n2)cc1 |  | 10 µM (active)
CCCOc1ccc(C(=O)NNC(=S)NC(=O)c2cc(-c3ccccc3)nc3ccccc23)cc1 |  | 2.51 µM (active)
O=C(N/N=C/c1ccccn1)c1ccc(Br)o1 | -46.8% | 
CN(C)C(=O)c1ccc(-c2nccc(Nc3ccc(F)cc3)n2)cc1 | -2.83% [at 2.29 µM] | 
CCn1c(/C=C2/C(=O)N(C)c3ccccc32)nc2ccccc2c1=O |  | 10 µM (active)
CC[C@@H]1CC(=O)N(SC[C@H](N)C(=O)O)C1=O | 10.2% [at 11.4 µM] | 
Cc1cc(NC(=O)C2CCCC2)n(-c2nc3ccccc3[nH]2)n1 |  | 3.98 µM (active)
C[C@H]1CC(C)(C)C[C@@](OCCN2CCCCC2)(c2ccccc2)C1 | 5.46% [at 11.4 µM] | 
CSc1ccccc1NC(=O)CSCc1ccc(C)cc1 |  | 10 µM (active)
O=C(O)C[C@H](Cc1ccccc1)C(=O)O | -7.58% [at 11.4 µM] | 
Cc1n[nH]c(=O)nc1NCc1ccccc1Cl | 22.6% | 
Cn1c(OCc2ccc3c(c2)OCO3)nc2c1c(=O)n(Cc1ccc(Cl)c(Cl)c1)c(=O)n2C |  | 2.51 µM (active)

Structure (SMILES) | activity, negative = inhibition | AC50
CC(C)Oc1cccc(C(=O)NC(=S)N2CCN(c3ccc(C(F)(F)F)cc3[N+](=O)[O-])CC2)c1 |  | 3.16 µM (active)
O=C1C[C@H]2C(=O)[C@@H]1[C@@H](C(=O)O)[C@H]2C(=O)O | 19.5% [at 11.4 µM] | 
N#C/C(=C\c1ccccc1)c1nc2ncccc2[nH]1 |  | 5.01 µM (active)
Cc1ccc(-c2nc3ncccn3c2NC(=O)C2CC2)cc1 | 6.9% | 
CN1/C(=C\C(=O)COC(=O)Cn2nnc(-c3ccccc3)n2)C(C)(C)c2ccccc21 |  | 3.98 µM (active)
CCCc1ccc(-c2cc(C(=O)NN3CCOCC3)c3ccccc3n2)cc1 |  | 2.51 µM (active)
Cn1c(N)nc2c(nc(OCc3ccccc3)n2[C@@H]2O[C@H](CO)[C@@H](O)[C@@H]2O)c1=O | 1.04% [at 11.4 µM] | 
COc1ccc2nc3oc(C(=O)NCc4cccs4)cc3cc2c1 | -10.2% | 
CC(C)(C)C(=O)N(CCN(C(=O)C(C)(C)C)c1ccccc1)c1ccccc1 |  | 15.8 µM (active)
COc1cccc(Cn2c(=O)c(CCc3ccccc3)nc3cnc(OC)nc32)c1 |  | 6.31 µM (active)
CN1CCN(c2ncncc2-c2ccccc2C(F)(F)F)CC1 | 10.5% [at 2.29 µM] | 
[O-][n+]1c(CN2CCCCC2)nc2cccc3c2c1-c1ccccc1-3 | -15.3% [at 11.4 µM] | 
C=CCOc1cccc(/C=N/NC(=O)C(=O)NCc2ccco2)c1 | 1.64% | 
COc1ccc(CNc2ccnc(-c3ccccc3OC)n2)c(OC)c1 | 14.7% [at 2.29 µM] | 
CC(C)CCNC(=O)C12CN(Cc3ccccc3)CC1C(c1cccc([N+](=O)[O-])c1)=NO2 (stereo not drawn) |  | 5.62 µM (active)
O=S(=O)(c1ccccc1)N1CCC2(CC1)CN(C(c1ccccc1)c1ccccc1)C2 |  | 1 µM (active)
Cc1cc(C(=O)NCc2ccccc2)no1 | -34.4% | 
COCC(=O)N(C)c1nnc(-c2ccc([N+](=O)[O-])cc2)s1 | -27.4% | 
O=C(O)c1cc(=O)[nH]c(SCc2ccccc2)n1 | -7.95% [at 11.4 µM] | 
COc1cccc(Cn2c(=O)cnc3cnc(Oc4cccc(Cl)c4)nc32)c1 |  | 3.98 µM (active)
COc1ccccc1N1CCN(C(=O)/C=C/c2ccc3c(c2)OCO3)CC1 |  | 14.1 µM (active)
COC(=O)[C@H]1C[C@@H]1[C@H](NC(=O)OCc1ccccc1)c1ccccc1 |  | 15.8 µM (active)
